# In the library only some 1.7% were active in any assay of this set; here they are far more common.
# aDG glyco up: activators of alpha-DG glycosylation, primary screen, uHTS, Pro5-aDG cells, AlphaScreen; activation, % at 10 µM; 0.22% of 360,000 active; alpha-DG glycosylation AlphaScreen (IIH6); 0% Pro5, 100% B10-LARGE cell signal;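 active = activation of at least 8% versus controls, or a plate z-score of at least 8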;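 note: Pro5 are CHO cells carrying HIG-tagged alpha-DG that lacks glycosylation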
# Vif imaging: HIV Vif self-association inhibitors, primary screen, imaging, HEK293T, single point | HEK293T cells, Vif self-association by quenched fluorescence, 24 h | 0.35% of 340,000 active | inhibition, % at 7.49 µM | AID 602346, 2012; in the data active = inhibition above about 50%, passing the limit was not always enough
# Glyco luc inh: increase of ERlucT glycosylation luciferase signal, primary screen, N-linked glycosylation inhibitor project, D54 ERlucT cells, luminescence, set 2 | D54 ERlucT glycosylation luciferase reporter, 24 h; percent of 100 nM tunicamycin response | reporter increase, % at 12.5 µM | 0.23% of 360,000 active;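 active = mean luciferase reporter signal, scaled so untreated is 0 and the glycosylation-blocking control 100, at or above a set limit in every replicate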;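 note: luciferase carries N-glycosylation sites so blocking glycosylation raises the light; 0% = median of neutral control wells and 100% = median of 100 nM tunicamycin wells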
# H9c2 protect: cardioprotection against H2O2-induced cell death, primary screen, uHTS, H9c2 cells, ATPLite luminescence | 0.63% of 360,000 active | protection from H2O2 cell death, % at 20 µM | H9c2 cardiomyocytes, H2O2 injury protection, 2 h;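 active = compounds giving at least 50% protection of heart cells from peroxide-induced death in the single-dose screen, raw or plate-pattern-corrected value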;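 note: 0% = DMSO wells with peroxide and 100% = DMSO wells without peroxide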
# ARNT TACC3 PPI: disruptors of ARNT/TACC3 protein interaction, primary screen, biochemical, AlphaScreen, single concentration. AlphaScreen His-ARNT PAS-B/GST-TACC3 binding, luminescence; TACC3 fragment carries E629A point mutation. inhibition, % at 9.99 µM. Transforming acidic coiled-coil-containing protein 3 (Homo sapiens), Q9Y6A5. 0.66% of 390,000 active;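 active = mean inhibition of replicates at least 50% and at least half of replicates each reaching 50%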;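 note: 0% = complete ARNT plus TACC3 wells and 100% = ARNT alone without TACC3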
# Active calls of the source: *; . = no result given.
SMILES,aDG glyco up,Vif imaging,Glyco luc inh,H9c2 protect,ARNT TACC3 PPI
Cc1ccc(S(=O)(=O)Nc2ccc3c(c2)C(=O)N([C@H](C)CO)C[C@H](C)[C@@H](CN(C)C(=O)CCCN(C)C)OCCCC[C@H](C)O3)cc1,.,.,.,.,-7.7
COc1cc2c3nnc(-c4ccc(F)cc4)c-3cn(Cc3ccc(F)cc3)c2cc1OC,-0.1,94.5*,-9.3,-40.1,-0.7
COc1ccccc1N(CC(=O)NCC1CCCO1)C(=O)CCC(=O)Nc1nccs1 (stereo not given),0.2,.,0.5,-0.8,-2.0
NC(=O)c1ccsc1NC(=O)c1ccc([N+](=O)[O-])o1,0.3,-3.0,6.6,77.9*,12.7
COc1ccc(NC(=O)CCn2c(=S)[nH]c3ccccc3c2=O)cc1Cl,-0.1,56.7*,-0.5,0.7,.
C[C@@H]1CCCCO[C@H](CN(C)S(=O)(=O)c2cccs2)[C@@H](C)CN([C@@H](C)CO)C(=O)c2cc(NC(=O)Nc3ccccc3)ccc2O1,.,.,.,.,-5.9
COc1ccc(OC)c(N(CC(=O)Nc2cccnc2)S(=O)(=O)c2ccc(OC)c(OC)c2)c1,-0.5,-11.9,-0.6,50.0*,-1.9
NS(=O)(=O)c1ccc(CCNc2ccn3nc(-c4ccc(OCCN5CCOCC5)cc4)cc3n2)cc1,-0.2,-1.2,0.9,66.1*,.
Cc1ccc2nc(/C(C#N)=C/c3ccc(O)c(O)c3)[nH]c2c1,-0.3,19.8,5.9,71.0*,3.7
C/C(=N/NC(N)=S)c1cc2ccc(O)cc2oc1=O,0.1,0.4,2.5,3.8,39.4*
Cc1cc(NS(=O)(=O)c2ccc(NC(=O)COc3c(C)cc(Br)cc3C)cc2)no1,0.1,7.0,32.7*,-2.7,1.5
CC(C)(C)c1ccc(C(=O)NNC(=O)c2cccc(Br)c2)cc1,0.3,3.4,202.8*,-3.6,3.4
Cc1noc(C)c1NC(=O)Nc1cccc2c1O[C@H](CN(C)C(=O)NC1CCCCC1)[C@H](C)CN([C@@H](C)CO)C2=O,.,.,.,.,-1.9
COc1ccccc1CNC(=O)C[C@@H]1CC[C@H]2[C@@H](COC[C@@H](O)CN2C(=O)Nc2ccc(C(F)(F)F)cc2)O1,.,.,.,.,-4.1
CNC[C@H]1OCCCC[C@H](C)Oc2ccc(NC(=O)NC(C)C)cc2C(=O)N([C@@H](C)CO)C[C@H]1C,.,.,.,.,9.7
C(=N\c1nccs1)/c1c[nH]c2ccccc12,0.3,-2.2,2.7,5.3,39.8*
CC(C)C(=O)Nc1ccc2c(c1)C(=O)N(C)[C@@H]1CC[C@@H](CC(=O)NCc3ccc(F)cc3)O[C@@H]1CO2,.,.,.,.,-11.0
CN(CC(=O)Nc1ccc(Cl)c(C(F)(F)F)c1)C(=O)CCc1nc2ccccc2c(=O)[nH]1,0.4,3.2,0.0,49.4,-0.8
CCC(=O)N1CCC2(CC1)Oc1ccc(Cl)cc1C(=O)C21CC(c2ccccc2)=NO1 (stereo not given),-0.4,-2.5,-3.0,15.0,2.5
COC(=O)c1ccc(C(=O)OC)c(NC(=O)COC(=O)C23CC4CC(CC(O)(C4)C2)C3)c1,-0.1,51.8*,1.4,87.8*,-4.6
Cc1noc(C)c1NC(=O)Nc1ccc2c(c1)C(=O)N([C@@H](C)CO)C[C@H](C)[C@H](CN(C)C(=O)Nc1ccc3c(c1)OCO3)OCCCC[C@H](C)O2,.,.,.,.,-0.7
O=S(=O)([N-]c1nc2ccccc2nc1-n1cc[n+](Cc2ccccc2)c1)c1ccccc1,-0.2,-7.3,40.1*,6.5,-9.0
CCN(CC)C(=O)c1ccc2c3c(cccc13)C(=O)N(CCc1ccc(OC)c(OC)c1)C2=O,0.2,-21.4,-1.1,71.3*,-3.6
O=C(Nc1ccc2c(c1)[C@@H]1C[C@@H](CC(=O)N3CCc4ccccc4C3)O[C@H](CO)[C@@H]1O2)Nc1ccccc1F,.,.,.,.,-2.9
COc1ccccc1-c1cnc2c(c1)C(=O)N([C@H](C)CO)C[C@@H](C)[C@H](CN(C)Cc1ccc(F)cc1)O2,.,.,.,.,-0.2
SMILES,aDG glyco up,Vif imaging,Glyco luc inh,H9c2 protect,ARNT TACC3 PPI
COc1ccc(-c2cc3nc(-c4ccccc4)cc(N4CCN(C(=O)c5ccoc5)CC4)n3n2)cc1,0.1,-7.1,-5.8,53.7*,.
COc1ccc(CNC(=O)C[C@H]2C=C[C@H](NC(=O)c3cccc(F)c3)[C@@H](CO)O2)cc1,.,.,.,.,-9.1
Cc1cc(NS(=O)(=O)c2ccccc2)c(C)c(Cl)c1O,16.2*,-1.5,-1.3,-8.9,-1.8
O=C(/C=C/c1ccco1)Nc1nc(-c2ccccn2)cs1,1.6,-1.9,-4.1,50.2*,65.0*
Cc1ccc(OCc2ccc(C(=O)Nc3c(C)nn(Cc4c(F)c(F)c(F)c(F)c4F)c3C)o2)c([N+](=O)[O-])c1,4.0*,-24.0,0.4,-15.2,2.6
OCCNc1nc(Nc2ccccc2Oc2ccccc2)nc(N2CCCC2)n1,-0.1,3.9,2.3,-4.2,22.9*
Oc1ccc(CN2CCN(c3ccccc3)CC2)c2cccnc12,0.0,6.5,0.1,39.0,14.4
O=[N+]([O-])c1cc2c(cc1/C=N/n1c(-c3ccccc3)n[nH]c1=S)OCO2,-0.2,-14.7,0.8,4.0,-1.7
O=S(=O)(c1ccc(NC(=S)NN=Cc2ccccc2O)cc1)N1CCCCC1,1.1,3.6,-3.8,28.7,45.6*
CCN(CC)Cc1cc(O)c(CN(CC)CC)cc1O,0.2,-1.1,1.3,55.3*,5.1
O=C(CSc1nncs1)Nc1nnc(-c2ccccc2)o1,-0.1,-11.5,0.6,3.2,53.5*
CN(C)c1ccc(/C=C2\Oc3ccc(C#Cc4cccc(N)c4)cc3C2=O)cc1,0.3,62.6*,-3.8,-3.6,-7.1
CC(=O)Nc1ccc2c(c1)C(=O)N(C)[C@@H]1CC[C@@H](CC(=O)NCC3CCCCC3)O[C@H]1CO2,.,.,.,.,-6.0
Cc1cc(C(=O)Nc2c(F)c(F)c(F)c(F)c2F)n(-c2ccccc2)n1,0.1,72.9*,0.1,-2.4,10.8
Cc1ccc(S(=O)(=O)Nc2cc(Cl)c(O)c3ncccc23)cc1,3.4,-10.4,-2.7,26.7,47.8*
COc1ccc(CCn2c(=N)c(C(=O)NC3CCCC3)cc3c(=O)n4cccc(C)c4nc32)cc1,0.0,9.5,2.7,-12.8,-8.8
COc1cc2nc(C3CCC3)nc(N3CCN(c4ccccn4)CC3)c2cc1OC,-0.2,-20.8,-6.5,59.5*,1.4
C[C@H]1CN([C@@H](C)CO)C(=O)c2cc(C#Cc3ccccc3F)cnc2O[C@H]1CN(C)C(=O)C1CCOCC1,.,.,.,.,-6.0
O=C(CCN1CCCCC1)NCC[C@H]1CC[C@@H](NC(=O)C2CCC2)[C@@H](CO)O1,.,.,.,.,3.3
COc1cc2ccccc2cc1C(=O)N/N=C/c1cccs1,-0.2,2.4,34.7*,1.7,.
C[C@@H]1CCCCO[C@H](CN(C)Cc2ccc(C(=O)Nc3ccccc3N)cc2)[C@@H](C)CN([C@@H](C)CO)C(=O)c2cc(NS(=O)(=O)c3ccc(Cl)cc3)ccc2O1,.,.,.,.,34.8
Cc1ccc(NC(=O)c2[nH]cnc2C(=O)NN)cc1,0.1,11.8,1.1,3.2,-1.0
S=c1[nH]nc(-c2ccco2)n1/N=C/c1cccc(Cl)c1,0.0,1.5,0.9,2.0,-12.4
Cc1ccc(O)c(C(=O)C=Cc2ccccc2)c1,0.1,1.5,30.0*,-11.9,-1.7
